# Laboratory results taken from PubChem BioAssay (NCATS).
# Where “and” joins values, the source holds several entries; their conditions need not be identical. Identical values can stand only once. Results filed as inconclusive are left out. Entries that show only a call come without a potency. Calls of active or inactive are those of the source. Calls come from the whole dose curve; as a rule, active = well fitted inhibition curve with a large enough effect; inconclusive = small, poorly fitted or top-dose-only effect; inactive = no such curve, though single readings can be large or run the other way. *1 amine or outer side, *2 acyl side, *3 side chain or, on linkers, in order; H or OH if unused. Where a SMILES comes first, the peptide text is derived from it. Bridges are numbered along the chain shown (N, C = ends). [ ]: non-standard residue; d: D form. The star is where a group is joined. ξ: configuration not given here. X10 = NC1=NCCC(C(N[*:1])C(=O)[*:2])N1; ΔAla(3-NHCONH2) = NC(=O)NC=C(N)C(=O)O; ξβ3hOrn = NCCCC(N)CC(=O)*; Dap = NC[CH](N)C(=O)O
# Test: Primary qHTS for inhibitors of nuclear receptor binding SET domain protein 2 (NSD2) in an RCH-ACV wild type WT cells (2C) (AID 1645877); note: nearly all actives have a fitted effect of over 70% in size
# Conditions: RCH-ACV (leukaemia line) NSD2 WT (2C) viability, CellTiter-Glo, 72 h; series mostly up to 44.9 µM
# Potency is the fitted concentration of half-maximal effect.
Structure (SMILES),Potency,outcome
CC(C)(C)C(O)/C=C/c1ccc2c(c1)OCO2 (stereo not drawn),inactive,–
CC(C)NCCCC1(C(N)=O)c2ccccc2-c2ccccc21,inactive,–
Cc1ccc(/C=N/n2c(-c3ccccc3)csc2=S)cc1,inactive,–
CC(=O)N[C@@H](CCC(N)=O)C(=O)O,inactive,–
CCOC(=O)c1cc(=O)c2c(OCC(COc3cccc4oc(C(=O)OCC)cc(=O)c34)OC(=O)[C@@H](N)CCCCN)cccc2o1,inactive,–
CCn1ccc(NS(=O)(=O)c2ccc(N)cc2)nc1=O,inactive,–
O=C(O)[C@H](O)[C@@H](O)[C@H](O[C@@H]1O[C@H](CO)[C@H](O)[C@H](O)[C@H]1O)[C@H](O)CO,inactive,–
CC(=O)OCC(=O)[C@@]1(O)CCC2C3CCC4=CC(=O)CC[C@]4(C)C3[C@@H](O)C[C@@]21C (stereo partly drawn),0.15 µM (active),–
O=C(CS(=O)Cc1ccco1)NC/C=C\COc1cc(CN2CCCCC2)ccn1 (stereo not drawn),inactive,–
CC(=O)[C@@]1(O)CC[C@H]2[C@@H]3C[C@H](C)C4=CC(=O)CC[C@]4(C)[C@H]3CC[C@@]21C,15 µM (active),–
CN1C(=O)CC(C)(c2ccccc2)C1=O (stereo not drawn),inactive,–
N#Cc1cc(NC(=O)C(=O)O)c(Cl)c(NC(=O)C(=O)O)c1,inactive,–
CCO[C@H](Cc1ccc(OCCc2ccc(OS(C)(=O)=O)cc2)cc1)C(=O)O,inactive,–
CCOC(=O)c1ccc(NC(=O)CN2CCCCC2)cc1,inactive,–
Cc1ccccc1N1CCN(CCc2nnc3n2CCCC3)CC1,inactive,–
CC(C)(C)NCC(O)COc1ccccc1OCC1CCCO1 (stereo not drawn),inactive,–
CC(=O)Oc1ccc(C2(c3ccc(OC(C)=O)cc3)Oc3ccccc3NC2=O)cc1,10.3 µM (active),–
Brc1ccc([C@H]2CN3CCSC3=N2)cc1,inactive,–
O=C(O)[C@@H](O)[C@H](O)[C@H](O)[C@@H](O)C(=O)O,inactive,–

Structure (SMILES),Potency,outcome
C/C(=C1\CCOC(=O)S1)N(C=O)Cc1cnc(C)nc1N,inactive,–
CC(C)(C)CC(=O)OCC(=O)[C@@]1(O)CC[C@H]2[C@@H]3CCC4=CC(=O)C=C[C@]4(C)[C@H]3[C@@H](O)C[C@@]21C,0.0531 µM (active),–
CCN(CC)CC(=O)Nc1c(C)cccc1C(=O)OC,inactive,–
O=[N+]([O-])c1cncn1CCN1CCOCC1,inactive,–
O=C1[C@@H]2[C@H]3CC[C@H](C3)[C@@H]2C(=O)N1CCCCN1CCN(c2ncccn2)CC1,inactive,–
N#C/C(=C1/SC[C@@H](c2ccc(Cl)cc2Cl)S1)n1ccnc1,11.9 µM (active),–
CC(C)Cc1ccc(C(C)C(=O)OCc2ccccn2)cc1 (stereo not drawn),inactive,–
CCCC(=O)OCOC(=O)C1=C(C)NC(C)=C(C(=O)OC)C1c1cccc(Cl)c1Cl (stereo not drawn),inactive,–
O=C(O)C(=O)Nc1cccc(-c2nn[nH]n2)c1,inactive,–
CN1C(CSCC(F)(F)F)Nc2cc(Cl)c(S(N)(=O)=O)cc2S1(=O)=O (stereo not drawn),inactive,–
CCCCCC[C@@H](CCC)C(=O)O,inactive,–
CC(=O)Nc1c(I)c(NC(C)=O)c(I)c(C(=O)O)c1I,inactive,–
O=C(OCC(COC(=O)c1cccnc1)(COC(=O)c1cccnc1)COC(=O)c1cccnc1)c1cccnc1,inactive,–
CCC1=C[C@@H]2CN(C1)Cc1c([nH]c3ccccc13)[C@@](C(=O)OC)(c1cc3c(cc1OC)N(C)[C@H]1[C@@](O)(C(=O)OC)[C@H](OC(C)=O)[C@]4(CC)C=CCN5CC[C@]31[C@@H]54)C2,2.1 nM (active) and 162 nM (active),–
CCCCCOc1ccccc1/C(=C\SC)n1ccnc1,13.3 µM (active),–
O=C(Nc1ccc(Cl)cc1)Nc1ccc(Cl)c(Cl)c1,6.68 µM (active),–
CC(C(O)c1ccccc1)N(C)CCOC(c1ccccc1)c1ccccc1 (stereo not drawn),16.3 µM (active),–
C/C(=N\O)[C@@H](C)NCC(C)(C)CN[C@H](C)/C(C)=N/O,inactive,–
NCCCC(N)CC(=O)NCC1NC(=O)C(CO)NC(=O)C(N)CNC(=O)C(C2CCN=C(N)N2)NC(=O)C(=CNC(N)=O)NC1=O (stereo not drawn) (H-[Dap]S[Dap](ξβ3hOrn)[ΔAla(3-NHCONH2)][X10]; lactam 1-C; configuration not given here),–,inactive [at 0.588 µM]
